This note sets out measurements from ChEMBL document CHEMBL1961873, “Compounds: GSK PKIS; Assays: Nanosyn kinase panel” (2012).

Assay [1] concerns the target T1, Tyrosine-protein kinase ITK/TSK (Homo sapiens) (UniProt Q08881).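 Note: values are mean percent inhibition of ITK from the GSK PKIS screen.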
T1 sequence (whole entry): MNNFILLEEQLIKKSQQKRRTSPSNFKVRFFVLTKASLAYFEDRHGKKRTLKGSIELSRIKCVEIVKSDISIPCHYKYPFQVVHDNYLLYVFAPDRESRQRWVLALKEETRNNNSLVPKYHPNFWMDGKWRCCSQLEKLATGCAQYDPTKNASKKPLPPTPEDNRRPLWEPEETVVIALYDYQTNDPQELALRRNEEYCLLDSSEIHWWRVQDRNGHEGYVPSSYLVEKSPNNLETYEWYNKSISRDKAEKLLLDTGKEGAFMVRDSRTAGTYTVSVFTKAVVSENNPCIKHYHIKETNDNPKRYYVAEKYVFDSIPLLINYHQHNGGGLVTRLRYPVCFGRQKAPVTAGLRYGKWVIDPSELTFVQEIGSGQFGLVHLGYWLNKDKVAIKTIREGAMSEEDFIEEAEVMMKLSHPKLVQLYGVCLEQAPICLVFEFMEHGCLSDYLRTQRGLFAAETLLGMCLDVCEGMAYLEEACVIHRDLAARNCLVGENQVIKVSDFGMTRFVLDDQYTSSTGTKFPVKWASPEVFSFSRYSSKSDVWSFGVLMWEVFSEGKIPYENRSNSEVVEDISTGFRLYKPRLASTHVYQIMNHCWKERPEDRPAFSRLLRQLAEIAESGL
The note with it: at 1 µM.

Assay [2] concerns the target Tyrosine-protein kinase JAK1 (Homo sapiens) (UniProt P23458). Particulars: at 0.1 µM.
For assay [3] the target is unchanged. The note with it: at 1 µM.
For assay [4], the target named is Tyrosine-protein kinase JAK2 (Homo sapiens) (UniProt O60674). Particulars: at 0.1 µM.
The target is the same in assay [5]. The note with it: at 1 µM.
The target of assay [6] is T2, Tyrosine-protein kinase JAK3 (Homo sapiens) (UniProt P52333).
T2 sequence (whole entry): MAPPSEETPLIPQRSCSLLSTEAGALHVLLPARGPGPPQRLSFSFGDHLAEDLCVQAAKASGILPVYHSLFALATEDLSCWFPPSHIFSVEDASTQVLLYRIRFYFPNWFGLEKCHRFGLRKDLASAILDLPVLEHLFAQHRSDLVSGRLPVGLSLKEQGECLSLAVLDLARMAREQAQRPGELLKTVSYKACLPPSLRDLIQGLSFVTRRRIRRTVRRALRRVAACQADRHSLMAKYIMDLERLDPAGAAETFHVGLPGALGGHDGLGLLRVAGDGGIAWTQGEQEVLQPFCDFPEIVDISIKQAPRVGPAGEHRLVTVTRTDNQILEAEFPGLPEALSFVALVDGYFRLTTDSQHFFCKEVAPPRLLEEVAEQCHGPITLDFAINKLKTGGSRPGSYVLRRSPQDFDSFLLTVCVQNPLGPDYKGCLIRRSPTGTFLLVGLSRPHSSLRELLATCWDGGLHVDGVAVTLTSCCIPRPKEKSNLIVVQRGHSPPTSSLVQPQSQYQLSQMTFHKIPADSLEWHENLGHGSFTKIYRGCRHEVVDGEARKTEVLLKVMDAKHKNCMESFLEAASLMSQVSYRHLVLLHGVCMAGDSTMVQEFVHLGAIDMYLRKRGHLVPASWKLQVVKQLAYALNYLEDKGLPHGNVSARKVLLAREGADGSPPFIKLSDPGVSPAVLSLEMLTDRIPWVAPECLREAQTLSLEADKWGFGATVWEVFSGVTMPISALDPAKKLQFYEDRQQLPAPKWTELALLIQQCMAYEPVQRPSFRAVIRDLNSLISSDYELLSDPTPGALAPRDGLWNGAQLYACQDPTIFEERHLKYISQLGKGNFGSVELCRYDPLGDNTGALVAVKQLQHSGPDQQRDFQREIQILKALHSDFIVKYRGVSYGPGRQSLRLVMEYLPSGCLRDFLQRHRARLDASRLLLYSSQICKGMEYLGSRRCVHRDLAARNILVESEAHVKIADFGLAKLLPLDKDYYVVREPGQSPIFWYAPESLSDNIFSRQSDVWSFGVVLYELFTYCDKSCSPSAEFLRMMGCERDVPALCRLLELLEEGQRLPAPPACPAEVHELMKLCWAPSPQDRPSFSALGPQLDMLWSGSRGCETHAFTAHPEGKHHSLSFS
The note with it: at 0.1 µM.

Assay [7] has as its target T2, Tyrosine-protein kinase JAK3 (Homo sapiens). Particulars: at 1 µM.
Assay [8] addresses Vascular endothelial growth factor receptor 2 (Homo sapiens) (UniProt P35968). Particulars: at 0.1 µM.
For assay [9] the target is unchanged. Particulars: at 1 µM.
The target in assay [10] is Mast/stem cell growth factor receptor Kit (Homo sapiens) (UniProt P10721). The note with it: at 0.1 µM.
Assay [11] has the same target. Particulars: at 1 µM.
Assay [12] deals with Mast/stem cell growth factor receptor Kit (Homo sapiens), P10721 [D816V]. The note with it: at 0.1 µM.
For assay [13] the test system is unchanged. Particulars: at 1 µM.
The subject of assay [14] is Mast/stem cell growth factor receptor Kit (Homo sapiens), P10721 [T670I]. Particulars: at 0.1 µM.
Assay [15] shares this test system. The note with it: at 1 µM.
In assay [16] the test system is Mast/stem cell growth factor receptor Kit (Homo sapiens), P10721 [V560G]. Particulars: at 0.1 µM.
Assay [17] has the same test system. Particulars: at 1 µM.
Assay [18] deals with Tyrosine-protein kinase Lck (Homo sapiens) (UniProt P06239). The note with it: at 0.1 µM.
Assay [19] shares this target. Particulars: at 1 µM.
Assay [20] deals with Leukocyte tyrosine kinase receptor (Homo sapiens) (UniProt P29376). Particulars: at 0.1 µM.

Molecules are shown by their SMILES.

Tyrosine-protein kinase JAK1 (Homo sapiens), sequence (P23458 whole entry): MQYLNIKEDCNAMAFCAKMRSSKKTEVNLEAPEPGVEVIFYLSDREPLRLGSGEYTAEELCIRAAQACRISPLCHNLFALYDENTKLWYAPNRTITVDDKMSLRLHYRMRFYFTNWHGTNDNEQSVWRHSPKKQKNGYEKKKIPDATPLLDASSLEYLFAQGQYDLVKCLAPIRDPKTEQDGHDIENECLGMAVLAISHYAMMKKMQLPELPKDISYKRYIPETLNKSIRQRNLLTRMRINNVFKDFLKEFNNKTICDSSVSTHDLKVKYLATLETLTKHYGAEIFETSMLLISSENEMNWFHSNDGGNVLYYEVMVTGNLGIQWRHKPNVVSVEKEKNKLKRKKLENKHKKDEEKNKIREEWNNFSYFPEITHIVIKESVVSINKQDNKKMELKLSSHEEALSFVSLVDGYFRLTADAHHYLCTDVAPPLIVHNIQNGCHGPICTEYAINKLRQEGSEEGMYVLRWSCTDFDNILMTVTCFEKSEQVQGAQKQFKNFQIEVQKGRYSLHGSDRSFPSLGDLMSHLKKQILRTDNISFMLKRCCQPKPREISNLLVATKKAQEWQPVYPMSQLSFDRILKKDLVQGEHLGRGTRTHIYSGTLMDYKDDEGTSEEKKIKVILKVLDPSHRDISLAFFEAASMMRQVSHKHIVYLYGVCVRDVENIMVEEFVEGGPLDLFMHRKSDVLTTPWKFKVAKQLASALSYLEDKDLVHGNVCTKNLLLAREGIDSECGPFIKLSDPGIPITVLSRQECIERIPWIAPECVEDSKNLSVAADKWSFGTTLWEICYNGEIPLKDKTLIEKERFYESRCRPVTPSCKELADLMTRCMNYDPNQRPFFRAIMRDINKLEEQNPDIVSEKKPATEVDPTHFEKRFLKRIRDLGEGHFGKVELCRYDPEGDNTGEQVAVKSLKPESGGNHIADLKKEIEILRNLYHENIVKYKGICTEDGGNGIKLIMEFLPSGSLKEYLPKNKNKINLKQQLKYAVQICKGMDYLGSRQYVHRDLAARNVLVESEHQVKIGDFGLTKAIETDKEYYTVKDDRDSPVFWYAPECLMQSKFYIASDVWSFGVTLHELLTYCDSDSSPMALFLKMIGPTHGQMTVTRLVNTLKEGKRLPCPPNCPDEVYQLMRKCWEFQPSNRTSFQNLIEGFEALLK
Tyrosine-protein kinase JAK2 (Homo sapiens), sequence (O60674 whole entry): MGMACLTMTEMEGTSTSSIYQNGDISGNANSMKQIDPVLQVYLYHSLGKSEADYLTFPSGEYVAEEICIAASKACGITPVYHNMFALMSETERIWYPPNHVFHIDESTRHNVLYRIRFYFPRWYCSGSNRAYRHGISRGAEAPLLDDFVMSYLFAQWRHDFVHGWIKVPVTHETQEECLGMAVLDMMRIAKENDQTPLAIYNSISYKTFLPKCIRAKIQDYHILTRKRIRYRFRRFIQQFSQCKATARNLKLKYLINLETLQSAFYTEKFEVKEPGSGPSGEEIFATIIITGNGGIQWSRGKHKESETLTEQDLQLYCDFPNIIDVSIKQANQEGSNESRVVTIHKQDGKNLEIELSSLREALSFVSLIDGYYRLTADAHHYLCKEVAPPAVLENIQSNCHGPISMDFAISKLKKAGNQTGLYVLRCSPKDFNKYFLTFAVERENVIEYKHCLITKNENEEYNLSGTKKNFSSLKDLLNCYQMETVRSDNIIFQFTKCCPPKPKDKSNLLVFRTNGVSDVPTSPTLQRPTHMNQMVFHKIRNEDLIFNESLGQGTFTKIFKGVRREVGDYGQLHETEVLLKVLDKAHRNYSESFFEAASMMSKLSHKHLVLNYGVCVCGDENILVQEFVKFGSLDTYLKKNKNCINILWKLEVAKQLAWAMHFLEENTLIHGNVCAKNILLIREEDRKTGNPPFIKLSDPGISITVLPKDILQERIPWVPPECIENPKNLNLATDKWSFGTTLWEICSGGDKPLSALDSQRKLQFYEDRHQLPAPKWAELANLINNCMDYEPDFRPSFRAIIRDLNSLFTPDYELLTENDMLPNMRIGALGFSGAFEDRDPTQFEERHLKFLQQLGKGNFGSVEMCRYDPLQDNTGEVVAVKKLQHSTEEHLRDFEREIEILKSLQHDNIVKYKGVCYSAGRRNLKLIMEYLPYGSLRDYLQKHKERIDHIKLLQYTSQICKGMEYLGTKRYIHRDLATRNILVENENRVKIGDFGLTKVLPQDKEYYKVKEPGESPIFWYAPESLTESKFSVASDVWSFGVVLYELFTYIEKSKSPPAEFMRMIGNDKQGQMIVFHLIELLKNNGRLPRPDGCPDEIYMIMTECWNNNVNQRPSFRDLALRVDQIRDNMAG
Mast/stem cell growth factor receptor Kit (Homo sapiens), P10721 [D816V], sequence (P10721 whole entry D816V): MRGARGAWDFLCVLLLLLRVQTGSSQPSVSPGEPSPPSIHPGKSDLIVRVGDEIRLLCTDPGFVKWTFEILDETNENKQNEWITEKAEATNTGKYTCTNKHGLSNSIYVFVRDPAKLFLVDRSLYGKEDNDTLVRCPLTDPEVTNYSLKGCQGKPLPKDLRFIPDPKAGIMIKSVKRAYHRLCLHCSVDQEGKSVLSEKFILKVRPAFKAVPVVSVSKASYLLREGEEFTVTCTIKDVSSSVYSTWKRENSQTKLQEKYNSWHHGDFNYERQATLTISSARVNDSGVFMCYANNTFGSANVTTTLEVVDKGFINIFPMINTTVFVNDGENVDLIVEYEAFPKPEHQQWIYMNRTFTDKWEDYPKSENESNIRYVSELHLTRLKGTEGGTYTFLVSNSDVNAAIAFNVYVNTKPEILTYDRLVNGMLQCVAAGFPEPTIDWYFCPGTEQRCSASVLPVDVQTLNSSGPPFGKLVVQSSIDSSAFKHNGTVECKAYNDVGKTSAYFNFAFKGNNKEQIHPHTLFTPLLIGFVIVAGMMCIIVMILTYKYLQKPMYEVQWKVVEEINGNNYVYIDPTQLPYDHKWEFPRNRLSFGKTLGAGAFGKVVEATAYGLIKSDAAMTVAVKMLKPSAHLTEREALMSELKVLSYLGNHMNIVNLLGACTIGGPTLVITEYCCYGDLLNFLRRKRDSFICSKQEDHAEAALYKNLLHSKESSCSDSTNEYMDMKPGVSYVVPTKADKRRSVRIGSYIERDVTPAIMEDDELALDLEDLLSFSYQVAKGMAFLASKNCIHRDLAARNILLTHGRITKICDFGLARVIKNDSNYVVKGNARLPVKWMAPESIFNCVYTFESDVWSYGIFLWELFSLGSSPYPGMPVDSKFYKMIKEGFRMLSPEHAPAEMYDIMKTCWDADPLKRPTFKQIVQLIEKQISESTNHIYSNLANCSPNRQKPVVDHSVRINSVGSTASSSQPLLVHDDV
Mast/stem cell growth factor receptor Kit (Homo sapiens), sequence (P10721 whole entry): as the sequence (P10721 whole entry D816V) above, with V816D counted along it
Vascular endothelial growth factor receptor 2 (Homo sapiens), sequence (P35968 whole entry): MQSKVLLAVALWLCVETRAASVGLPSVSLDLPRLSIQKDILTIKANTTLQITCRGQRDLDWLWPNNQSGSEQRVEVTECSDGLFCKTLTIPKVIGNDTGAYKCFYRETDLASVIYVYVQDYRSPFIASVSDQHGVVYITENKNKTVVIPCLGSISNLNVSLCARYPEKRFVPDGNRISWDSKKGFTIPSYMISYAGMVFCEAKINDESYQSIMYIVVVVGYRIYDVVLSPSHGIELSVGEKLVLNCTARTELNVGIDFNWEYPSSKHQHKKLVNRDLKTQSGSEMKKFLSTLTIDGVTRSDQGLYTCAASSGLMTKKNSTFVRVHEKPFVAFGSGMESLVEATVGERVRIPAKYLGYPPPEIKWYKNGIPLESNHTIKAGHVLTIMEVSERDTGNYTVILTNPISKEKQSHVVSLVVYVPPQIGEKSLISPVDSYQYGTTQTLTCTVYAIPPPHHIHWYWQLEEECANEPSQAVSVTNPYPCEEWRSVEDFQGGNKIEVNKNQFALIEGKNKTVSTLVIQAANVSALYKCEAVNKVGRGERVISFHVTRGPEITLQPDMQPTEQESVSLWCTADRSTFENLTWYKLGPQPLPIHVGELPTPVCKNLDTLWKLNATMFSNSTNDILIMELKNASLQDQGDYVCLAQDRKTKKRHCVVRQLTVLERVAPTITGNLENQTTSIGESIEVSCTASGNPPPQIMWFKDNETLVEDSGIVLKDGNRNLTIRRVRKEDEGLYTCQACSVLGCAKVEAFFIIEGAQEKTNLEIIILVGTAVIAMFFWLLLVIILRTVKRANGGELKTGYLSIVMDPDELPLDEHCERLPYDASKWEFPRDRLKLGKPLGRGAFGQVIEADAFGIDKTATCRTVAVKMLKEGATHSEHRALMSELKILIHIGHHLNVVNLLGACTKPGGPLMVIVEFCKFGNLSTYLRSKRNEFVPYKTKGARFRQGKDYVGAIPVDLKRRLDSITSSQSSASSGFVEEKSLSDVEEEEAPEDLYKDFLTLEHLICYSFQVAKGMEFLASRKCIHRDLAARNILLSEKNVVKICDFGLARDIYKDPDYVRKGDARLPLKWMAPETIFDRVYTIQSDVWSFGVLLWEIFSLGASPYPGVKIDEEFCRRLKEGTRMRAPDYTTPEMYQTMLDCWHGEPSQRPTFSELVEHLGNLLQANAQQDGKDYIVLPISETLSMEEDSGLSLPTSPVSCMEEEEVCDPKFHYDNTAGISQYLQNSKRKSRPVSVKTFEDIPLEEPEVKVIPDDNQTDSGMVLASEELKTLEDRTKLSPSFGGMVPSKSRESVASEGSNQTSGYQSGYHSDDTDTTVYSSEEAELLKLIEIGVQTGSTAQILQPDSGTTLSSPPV
Mast/stem cell growth factor receptor Kit (Homo sapiens), P10721 [V560G], sequence (P10721 whole entry V560G): as the sequence (P10721 whole entry D816V) above, with V560G, V816D counted along it
Mast/stem cell growth factor receptor Kit (Homo sapiens), P10721 [T670I], sequence (P10721 whole entry T670I): as the sequence (P10721 whole entry D816V) above, with T670I, V816D counted along it

As usually defined, the inhibition is the relative decrease from the control value, in per cent. As for `c1ccc(Oc2ccc(Nc3ncc(-c4ccccc4)o3)cc2)cc1`, the inhibition is 2.13% in assay [1]; 0.76% in assay [2]; 3.56% in assay [3]; 1.66% in [4]; 1.65% in assay [5]; -0.5% in assay [6]. For the same compound, the inhibition is 4.13% in assay [7]; 4.37% in [8]; 3.48% in [9]; 3.26% in assay [10]; 19.9% in assay [11]; -0.64% in assay [12]. The inhibition in assay [13] is -0.49%; in assay [14], 2.73%; in [15] it was 5.55%; in assay [16], -0.1%; in assay [17], 5.53%; in assay [18], 2.67%. Further, the inhibition in assay [19] came to 2.2%; in [20], 1.67%.

For `CN(C)CCOc1ccc(-c2cc(-c3ccc4c(c3)CCC4=NO)c(-c3ccncc3)o2)cc1`, the inhibition in assay [1] is 0.28%; in assay [2], 1.5%; in assay [3] it was 0.68%; in assay [4] it was 0.4%; in assay [5], -1.64%; in assay [6] it was -0.61%. Besides, the inhibition in [7] was 1.8%; in assay [8], -0.68%; in [9], 0.23%; in [10], -2.06%; in assay [11], 1.55%; in assay [12], -1.77%. Further, the inhibition in assay [13] is -0.88%; in [14], 0.11%; in assay [15], 0.36%; in [16], 1.5%; in assay [17], 3.34%; in assay [18], 2.65%. The inhibition is 24.9% in [19] and -0.5% in assay [20].

Take `CCc1nccc2c1nc(-c1nonc1N)n2CC`: the inhibition in assay [1] is 1.25%; in [2], 0.52%; in assay [3], -2.63%; in assay [4], 3.71%; in [5], 2.91%; in assay [6], 0%. The inhibition in [7] amounted to 0.61%; in assay [8], 5.64%; in assay [9], 17.7%; in assay [10], 0.21%; in assay [11] it was 0.89%; in assay [12] it was 0.61%. For the same compound, the inhibition in [13] was -2.34%; in assay [14], -0.13%; in assay [15], -2.18%; in [16] it was 3.98%; in assay [17], 0.88%; in assay [18], 0.67%. Moreover, the inhibition turned out to be 6.3% in [19] and 6.17% in [20].

For the compound `CCS(=O)(=O)c1ccc(OC)c(Nc2ncc(-c3cccc(-c4ccccc4F)c3)o2)c1`, the inhibition was 2.37% in assay [1]; -2.17% in assay [2]; 1.93% in [3]; 0.19% in assay [4]; 2.27% in assay [5]; 1.2% in assay [6]. The inhibition is 13.9% in assay [7]; 66.9% in [8]; 89.5% in [9]; 53.7% in [10]; 90.9% in assay [11]; -0.16% in assay [12]. Also, the inhibition in [13] turned out to be 6.62%; in assay [14] it was 2.77%; in [15] it was 19.6%; in assay [16], 4.79%; in assay [17] it was 19.7%; in [18] it was 9.89%. Also, the inhibition was 55.8% in [19] and 1.34% in assay [20].

With `Clc1ccc(CNc2nccc(-c3cnn4ncccc34)n2)cc1`, the inhibition in [1] is 1.37%; in assay [2], -0.37%; in assay [3], -0.62%; in assay [4], 1.52%; in assay [5], 3.6%; in assay [6], -0.04%. Also, the inhibition in [7] was 2.94%; in assay [8] it was 0.99%; in [9], 2.77%; in [10], 5%; in assay [11], 19.4%; in assay [12] it was 0.92%. The inhibition in assay [13] stood at 5.08%; in assay [14], 1.59%; in assay [15] it was 6.47%; in [16], 3.83%; in assay [17], 7.92%; in assay [18], 2.31%. Also, the inhibition turned out to be 2.46% in assay [19] and 0.55% in assay [20].

For `NCc1ccc(-n2c(-c3nonc3N)nc3cnccc32)cc1`, the inhibition in assay [1] was 2.4%; in assay [2], 4.99%; in [3], 5.42%; in assay [4] it was 1.95%; in assay [5], 2.09%; in [6] it was -0.04%. Further, the inhibition was 1.57% in [7]; 10.5% in [8]; 22.8% in [9]; 5.81% in assay [10]; 10.8% in assay [11]; 4.7% in assay [12]. For the same compound, the inhibition in [13] was 2.04%; in [14], 4.14%; in assay [15] it was 5.42%; in [16] it was -2.06%; in assay [17] it was 2.07%; in assay [18], 3.81%. Also, the inhibition turned out to be 4.5% in assay [19] and 5.22% in [20].

Take `COc1cc2ncn(-c3cc(OCc4cccs4)c(C(N)=O)s3)c2cc1OC`: the inhibition in [1] is 2.34%; in assay [2], 9.11%; in [3], 19.9%; in [4], 1.45%; in [5] it was 1.19%; in assay [6] it was -2.77%. Further, the inhibition was -0.29% in [7]; 14.1% in [8]; 50.5% in assay [9]; 1.96% in assay [10]; 11.7% in assay [11]; -0.06% in [12]. Also, the inhibition in assay [13] is 3.94%; in [14], 1.45%; in assay [15], 7.04%; in [16], 1.25%; in assay [17], 4.05%; in assay [18], -0.61%. Besides, the values for the inhibition in [19] and in assay [20] were 13.8% and 1.76%, respectively.
